# Measured values: PubChem BioAssay
# Results filed as inconclusive are left out. Active and inactive are the calls of the source.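 How the source made its calls, unless noted: active means efflux inhibition above 0.42, the validation set average plus 4 SD; inconclusive means no clear call, values can overlap the other calls; inactive means the rest.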
# Key:
# [1] = rapamycin-like changes in RPL19A-GFP expression – cell-based, S. cerevisiae, multiplex flow cytometry, primary screen (AID 1862; in the data active means percent of DMSO control GFP below about 86%;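 further: lower values mimic rapamycin by blocking the RPL19A rise seen in DMSO cells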); details: S. cerevisiae RPL19A-GFP strain, flow cytometry fluorescence, 3 h; at 10 µM; stronger effect = lower value
# [2] = TOR pathway GLN3 branch reporter MEP2-GFP changes – S. cerevisiae, multiplex flow cytometry, primary screen (AID 1867;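 active means GFP response, as percent of the DMSO control, above the screen-wide mean plus 3 SD, about 139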;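 further: median GFP channel fluorescence of barcode-gated MEP2-GFP cells measured by flow cytometry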); details: S. cerevisiae MEP2-GFP strain, 3 h, at 10 µM, stronger effect = higher value, 100% means same as DMSO wells
# [3] = TOR pathway RTG branch CIT2 reporter changes – S. cerevisiae, GFP fusion, multiplex flow cytometry, primary screen (AID 1870;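 active means percent response above a set limit, the screen-wide mean plus 3 SD, cut at about 130% in these data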;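 further: barcoded CIT2-GFP strain pooled with four other GFP strains with rapamycin as positive control; median GFP fluorescence per well over plate mean of DMSO wells so 100% = DMSO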); details: S. cerevisiae CIT2-GFP expression, 3 h, at 10 µM, stronger effect = higher value
# [4] = TOR pathway LAP4-GFP level changes – S. cerevisiae, multiplex flow cytometry, primary screen (AID 1873;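 active means GFP signal, as percent of the solvent control, above the screen mean plus 3 SD, about 149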); details: S. cerevisiae LAP4-GFP expression, 3 h, at 10 µM, stronger effect = higher value
# [5] = yeast AGP1-GFP level changes, GLN3 branch – cell-based, multiplex flow cytometry, S. cerevisiae, primary screen (AID 1887;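 active means GFP signal above the screen-wide mean plus 3 SD, that is over about 124.5% of the solvent control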;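 further: AGP1-GFP fusion strain of S. cerevisiae within a five-strain barcoded multiplex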); details: 3 h, at 10 µM, stronger effect = higher value
# [6] = reduced mouse 2C T cell binding to pMHC/ICAM-1 vesicles – MLPCN validation set, flow cytometry, LFA-1/ICAM-1 modulator project, pilot screen (AID 2523;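 active means response below a set limit, under 55% cells CD8-positive and vesicle-bound, and CD8 cells' 90th-percentile brightness under 279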;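 on vesicle binding response: mean PE anti-B7-1 fluorescence of CD8+ cells relative to row control; 100% = QL9-loaded vesicles with DMSO vehicle in the same plate row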); details: 2C mouse CD8+ T cells, at 7 µM, stronger effect = lower value; double positive events: measured here: CD8+/vesicle+ event percentage
# [7] = target: Integrin beta-1 (Homo sapiens) + Integrin alpha-4 (Homo sapiens) (UniProt P13612+P05556); assay: alpha4beta1 integrin LIBS antibody binding reduction – U937 cells, HUTS-21 mAb, flow cytometry, validation set, VLA-4 allosteric modulator project, pilot screen (AID 2674;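 active means inhibition above 50%, about 3 SD of the validation set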;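 further: antibody binding induced by the VLA-4 ligand LDV present at three times its Kd; 0% = LDV ligand with antibody and no compound and 100% = antibody without LDV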); details: HUTS-21 LIBS mAb binding, at 6.7 µM, stronger effect = higher value, binding induced by LDV ligand
# Integrin beta-1 (Homo sapiens) + Integrin alpha-4 (Homo sapiens), sequence (P05556 whole entry, looked up): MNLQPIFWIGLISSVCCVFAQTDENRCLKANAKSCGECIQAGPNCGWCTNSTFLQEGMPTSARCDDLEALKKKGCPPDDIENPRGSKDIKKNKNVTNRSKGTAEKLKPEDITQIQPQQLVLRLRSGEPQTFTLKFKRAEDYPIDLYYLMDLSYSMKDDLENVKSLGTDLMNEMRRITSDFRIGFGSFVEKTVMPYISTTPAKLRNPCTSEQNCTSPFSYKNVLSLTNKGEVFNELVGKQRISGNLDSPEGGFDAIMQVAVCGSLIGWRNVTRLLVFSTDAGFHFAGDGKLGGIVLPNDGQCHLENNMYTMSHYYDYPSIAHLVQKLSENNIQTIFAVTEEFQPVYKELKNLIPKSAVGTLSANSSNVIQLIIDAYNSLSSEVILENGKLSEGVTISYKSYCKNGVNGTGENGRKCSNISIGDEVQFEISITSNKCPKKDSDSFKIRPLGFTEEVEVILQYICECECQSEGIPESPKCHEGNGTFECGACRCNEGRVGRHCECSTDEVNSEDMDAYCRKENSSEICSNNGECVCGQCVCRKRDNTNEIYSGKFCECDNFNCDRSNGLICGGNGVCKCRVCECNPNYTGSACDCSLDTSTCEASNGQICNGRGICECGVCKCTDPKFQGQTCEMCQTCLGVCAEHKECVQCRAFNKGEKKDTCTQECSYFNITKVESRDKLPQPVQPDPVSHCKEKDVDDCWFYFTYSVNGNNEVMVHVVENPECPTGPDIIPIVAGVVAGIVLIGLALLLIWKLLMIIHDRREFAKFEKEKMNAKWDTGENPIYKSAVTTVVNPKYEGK
# Integrin beta-1 (Homo sapiens) + Integrin alpha-4 (Homo sapiens), sequence (P13612 whole entry, looked up): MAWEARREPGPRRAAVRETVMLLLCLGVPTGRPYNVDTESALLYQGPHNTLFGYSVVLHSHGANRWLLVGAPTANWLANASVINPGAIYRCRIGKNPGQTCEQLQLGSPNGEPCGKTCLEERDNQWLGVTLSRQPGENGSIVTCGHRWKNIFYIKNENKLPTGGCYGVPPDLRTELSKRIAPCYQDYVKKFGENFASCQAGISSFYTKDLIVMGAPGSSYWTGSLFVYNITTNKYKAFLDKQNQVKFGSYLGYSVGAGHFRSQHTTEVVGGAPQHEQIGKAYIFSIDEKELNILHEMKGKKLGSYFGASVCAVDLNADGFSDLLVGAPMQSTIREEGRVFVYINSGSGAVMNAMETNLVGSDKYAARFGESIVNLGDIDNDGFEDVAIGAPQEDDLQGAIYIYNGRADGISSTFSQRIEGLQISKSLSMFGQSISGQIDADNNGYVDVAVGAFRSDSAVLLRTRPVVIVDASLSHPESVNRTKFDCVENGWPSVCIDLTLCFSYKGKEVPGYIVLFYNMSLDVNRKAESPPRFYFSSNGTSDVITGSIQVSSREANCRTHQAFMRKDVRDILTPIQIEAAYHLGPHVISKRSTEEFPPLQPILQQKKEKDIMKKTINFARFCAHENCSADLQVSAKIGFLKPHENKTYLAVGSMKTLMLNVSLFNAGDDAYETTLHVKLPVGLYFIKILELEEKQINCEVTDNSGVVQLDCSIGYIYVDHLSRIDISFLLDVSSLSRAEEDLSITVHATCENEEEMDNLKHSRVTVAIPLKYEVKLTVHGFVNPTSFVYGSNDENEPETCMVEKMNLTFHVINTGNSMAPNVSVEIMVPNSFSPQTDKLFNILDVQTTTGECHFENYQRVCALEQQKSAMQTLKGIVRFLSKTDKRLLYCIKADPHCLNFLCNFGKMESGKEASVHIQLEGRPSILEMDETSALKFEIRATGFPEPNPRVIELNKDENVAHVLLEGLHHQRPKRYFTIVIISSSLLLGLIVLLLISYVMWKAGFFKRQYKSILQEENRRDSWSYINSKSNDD
# [8] = calorie-restriction mimetic ROS inhibitors, yeast – validation compound set, pilot screen (AID 2706;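 active means superoxide response below 65% of plate, a cut near 3 SD across the whole screen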;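 further: yeast exposed to compound for one week at 30 degrees C before staining; 100% = mean of all compound wells on the same plate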); details: S. cerevisiae aging, superoxide DHE fluorescence; at 10 µM; stronger effect = lower value
# [9] = target: Beta-adrenergic receptor kinase 1 (Homo sapiens) (UniProt P25098); assay: GRK2 binders displacing RNA aptamer, biochemical, validation, human GRK2, bead flow cytometry (AID 488806;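 active means aptamer binding inhibition above 30%, about 3 SD of noise from non-fluorescent compounds; inactive means inhibition at or below 30%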); details: bead-bound GRK2, FAM-aptamer displacement, at 10 µM, stronger effect = higher value
# Beta-adrenergic receptor kinase 1 (Homo sapiens), sequence (P25098 whole entry, looked up): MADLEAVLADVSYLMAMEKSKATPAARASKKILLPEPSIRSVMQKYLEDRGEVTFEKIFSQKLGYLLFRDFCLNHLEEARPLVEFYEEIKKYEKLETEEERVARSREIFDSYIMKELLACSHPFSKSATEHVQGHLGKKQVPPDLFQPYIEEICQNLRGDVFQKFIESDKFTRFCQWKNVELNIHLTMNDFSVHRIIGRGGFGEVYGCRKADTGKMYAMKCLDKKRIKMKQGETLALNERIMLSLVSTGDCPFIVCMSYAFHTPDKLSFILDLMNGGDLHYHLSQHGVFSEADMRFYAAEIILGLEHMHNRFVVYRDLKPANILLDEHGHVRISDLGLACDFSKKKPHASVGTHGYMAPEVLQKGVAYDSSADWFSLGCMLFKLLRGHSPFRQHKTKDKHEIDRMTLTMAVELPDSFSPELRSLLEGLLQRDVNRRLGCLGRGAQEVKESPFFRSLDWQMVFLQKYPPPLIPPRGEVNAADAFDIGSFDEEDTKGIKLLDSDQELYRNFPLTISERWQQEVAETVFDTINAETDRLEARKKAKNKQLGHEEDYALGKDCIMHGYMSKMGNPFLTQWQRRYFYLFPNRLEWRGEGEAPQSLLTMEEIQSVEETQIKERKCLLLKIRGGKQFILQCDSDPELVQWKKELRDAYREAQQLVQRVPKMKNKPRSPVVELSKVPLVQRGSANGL
# [10] = target: Beta-2 adrenergic receptor (Homo sapiens) (UniProt P07550); assay: agonist-induced loss of surface beta2AR – cell-based, FAP fluorogen, flow cytometry, validation set, pilot screen (AID 504459;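 active means percent response above 42, roughly 3 SD of non-fluorescent test compounds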;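 further: agonist-driven loss of surface beta2AR via internalization measured by FAP dye flow cytometry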); details: Am2.2-beta2AR cells, at 10 µM, stronger effect = higher value
# Beta-2 adrenergic receptor (Homo sapiens), sequence (P07550 whole entry, looked up): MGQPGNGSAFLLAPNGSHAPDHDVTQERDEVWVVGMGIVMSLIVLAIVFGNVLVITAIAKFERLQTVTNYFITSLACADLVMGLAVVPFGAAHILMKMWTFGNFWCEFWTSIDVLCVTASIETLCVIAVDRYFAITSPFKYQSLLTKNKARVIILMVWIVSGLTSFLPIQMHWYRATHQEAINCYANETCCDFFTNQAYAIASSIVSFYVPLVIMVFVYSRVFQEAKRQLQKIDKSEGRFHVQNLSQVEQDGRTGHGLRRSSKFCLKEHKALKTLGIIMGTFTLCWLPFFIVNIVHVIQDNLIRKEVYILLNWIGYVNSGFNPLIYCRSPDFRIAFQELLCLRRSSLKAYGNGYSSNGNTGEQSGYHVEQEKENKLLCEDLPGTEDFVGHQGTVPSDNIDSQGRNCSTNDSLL
# [11] = target: AP-2 complex subunit beta (Homo sapiens) (UniProt P63010); assay: beta-arrestin/AP2 interaction blockers – biochemical, validation set, GST-AP2 beads, flow cytometry, pilot screen (AID 504541;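 active means inhibition above 54%, about 3 SD of non-fluorescent compounds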;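 further: AP2 carries R879A mutation and is captured from E. coli lysate; bead-bound FITC arrestin peptide fluorescence measuring arrestin peptide binding to AP2; 0% = DMSO wells and 100% = excess unlabeled arrestin peptide control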); details: FITC arrestin peptide, at 10 µM, stronger effect = higher value, AP2 beta2 appendage fragment, R879A mutant
# AP-2 complex subunit beta (Homo sapiens), sequence (P63010 whole entry, looked up, the tested form may be a part, one chain of several): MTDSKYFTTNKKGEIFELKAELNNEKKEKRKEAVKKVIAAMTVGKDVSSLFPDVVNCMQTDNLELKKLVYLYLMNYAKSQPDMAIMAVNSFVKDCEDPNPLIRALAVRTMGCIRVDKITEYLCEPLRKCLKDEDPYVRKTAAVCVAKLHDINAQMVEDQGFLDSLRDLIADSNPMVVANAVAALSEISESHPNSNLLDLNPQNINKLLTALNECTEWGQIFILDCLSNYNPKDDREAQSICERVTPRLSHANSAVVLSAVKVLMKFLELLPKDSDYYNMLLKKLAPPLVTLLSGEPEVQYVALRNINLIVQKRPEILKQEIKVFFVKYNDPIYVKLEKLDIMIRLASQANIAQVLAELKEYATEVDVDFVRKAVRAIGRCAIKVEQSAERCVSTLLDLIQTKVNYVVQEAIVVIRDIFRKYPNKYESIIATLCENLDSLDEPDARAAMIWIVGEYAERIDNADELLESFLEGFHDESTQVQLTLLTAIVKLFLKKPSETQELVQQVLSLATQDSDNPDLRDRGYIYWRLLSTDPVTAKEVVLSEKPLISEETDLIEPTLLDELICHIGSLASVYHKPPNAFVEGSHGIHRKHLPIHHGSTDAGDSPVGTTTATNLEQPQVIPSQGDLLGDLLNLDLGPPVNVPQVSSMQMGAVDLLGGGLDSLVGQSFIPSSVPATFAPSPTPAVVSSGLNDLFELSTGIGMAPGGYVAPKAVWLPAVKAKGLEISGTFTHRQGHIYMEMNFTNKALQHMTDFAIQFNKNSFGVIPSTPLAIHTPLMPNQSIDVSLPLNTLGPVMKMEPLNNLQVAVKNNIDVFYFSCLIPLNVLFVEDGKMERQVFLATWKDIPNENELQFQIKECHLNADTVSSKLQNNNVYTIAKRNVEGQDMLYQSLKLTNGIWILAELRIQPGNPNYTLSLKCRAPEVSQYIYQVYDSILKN
# [12] = cytosolic pH regulators acting via V-ATPase – S. cerevisiae, pHLuorin, HTS validation (AID 504600; in the data active means response above about 15%;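 further: plate controls were DMSO for no effect and reference compound for full effect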); details: V-ATPase proton transport, at 10 µM, stronger effect = higher value
# [13] = tested on: anti-desmoglein-3 scFv antibody binding to human DSG3; assay: blockers of pathogenic pemphigus antibody–desmoglein-3 binding – biochemical, validation compound set, bead-based, flow cytometry, pilot screen (AID 588368;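 active means binding below the plate cutoff, the plate median minus 3 SD, with a reading above zero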;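 further: signal is the median channel fluorescence of bead-bound GFP antibody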); details: Protein G beads, DSG3-Fc, scFv-GFP binding, at 10 µM, stronger effect = lower value
# [14] = Nile Red efflux blockade in pump-expressing yeast – validation compound set, multiplex, phenotypic, pilot screen (AID 588506);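 further: Nile Red retained in cells so higher fluorescence means more efflux inhibition; 0 = negative control wells and 1 = enniatin B 25 µM full block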; details: S. cerevisiae pump-expressing triplex, Nile Red efflux flow cytometry; at 10 µM; stronger effect = higher value; the pumps come from Candida albicans
# [15] = target: ATP-binding cassette sub-family B member 6 (Homo sapiens) (UniProt Q9NP58); assay: blockers of ABCB6-driven porphyrin uptake – K562-ABCB6 cells, flow cytometry, validation set, pilot screen (AID 588550;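 active means inhibition above the screen-wide mean plus 3 SD, about 51%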;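 further: 0% = DMSO wells and 100% = benzethonium chloride 70 µM positive control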); details: K562-ABCB6 porphyrin accumulation, 1 h, at 10 µM, stronger effect = higher value
# ATP-binding cassette sub-family B member 6 (Homo sapiens), sequence (Q9NP58 whole entry, looked up): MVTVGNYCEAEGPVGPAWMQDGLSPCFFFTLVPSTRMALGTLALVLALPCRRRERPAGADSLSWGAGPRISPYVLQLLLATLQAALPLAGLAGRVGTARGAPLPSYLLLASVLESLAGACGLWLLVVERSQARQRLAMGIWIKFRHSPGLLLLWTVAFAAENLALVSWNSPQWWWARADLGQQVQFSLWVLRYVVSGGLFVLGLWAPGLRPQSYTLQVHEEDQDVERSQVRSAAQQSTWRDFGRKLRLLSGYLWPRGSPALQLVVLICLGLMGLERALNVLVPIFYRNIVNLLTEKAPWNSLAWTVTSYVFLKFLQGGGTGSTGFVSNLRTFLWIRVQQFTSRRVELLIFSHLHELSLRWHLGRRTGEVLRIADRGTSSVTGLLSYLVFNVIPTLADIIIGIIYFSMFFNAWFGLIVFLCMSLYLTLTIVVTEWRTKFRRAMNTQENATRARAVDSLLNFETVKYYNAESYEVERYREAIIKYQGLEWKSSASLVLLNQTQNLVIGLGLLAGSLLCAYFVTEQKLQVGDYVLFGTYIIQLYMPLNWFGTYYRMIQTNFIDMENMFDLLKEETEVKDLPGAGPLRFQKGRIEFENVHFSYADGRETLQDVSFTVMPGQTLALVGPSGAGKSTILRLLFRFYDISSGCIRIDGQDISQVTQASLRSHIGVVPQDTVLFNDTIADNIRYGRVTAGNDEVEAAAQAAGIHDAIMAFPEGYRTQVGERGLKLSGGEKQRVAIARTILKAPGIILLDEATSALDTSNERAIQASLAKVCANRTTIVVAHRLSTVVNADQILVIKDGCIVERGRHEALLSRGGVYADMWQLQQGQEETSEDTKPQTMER
# [16] = AML differentiation inducers, ER-HoxA9 marrow cells – cell-based, GFP/MAC1 double positive, flow cytometry, validation set, primary screen (AID 588685;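 active means differentiation response of at least 50%, scaled between solvent and reference control, from cells with both markers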;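 further: compound exposure lasts four days before antibody staining and flow analysis; 0% = DMSO wells and 100% = 5 µM fulvestrant positive control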); details: stronger effect = higher value, normalized: vehicle 0, fulvestrant 100
SMILES,percent of DMSO control GFP [1],GFP response vs DMSO [2],percent response of DMSO control [3],GFP response vs DMSO [4],"GFP response, % of DMSO [5]",double positive events [6] [%],vesicle binding response [6],inhibition [7],superoxide response (% of plate) [8],aptamer binding inhibition [9],response [10],inhibition [11],response [12],binding (% of control) [13],efflux inhibition (fraction of control) [14],inhibition [15],differentiation response [16]
CC(C)C1CC(CCNCc2ccc(N(C)C)cc2)(c2ccccc2)CCO1 (stereo not drawn),95.2% (inactive),105% (inactive),118% (inactive),76.5% (inactive),87.7% (inactive),58.6,200% (inactive),9.37% (inactive),112% (inactive),-4% (inactive),3.92% (inactive),-7.09% (inactive),0.42% (inactive),111% (inactive),-0.09 (inactive),8% (inactive),-1.64% (inactive)
C=CCNC(=O)c1ccc(-c2cccc([N+](=O)[O-])c2)o1,98.8% (inactive),101% (inactive),91.7% (inactive),107% (inactive),95.1% (inactive),52.6,773% (inactive),6.85% (inactive),101% (inactive),3% (inactive),9.11% (inactive),-25% (inactive),-0.55% (inactive),101% (inactive),-0.34 (inactive),4% (inactive),6.49% (inactive)
COc1ccc2cc([C@H](C)C(=O)O)ccc2c1,103% (inactive),93% (inactive),99.6% (inactive),77.7% (inactive),91.7% (inactive),70.5,222% (inactive),2.3% (inactive),91% (inactive),5% (inactive),15.2% (inactive),-13.8% (inactive),-6.97% (inactive),99.3% (inactive),0.08 (inactive),6% (inactive),-12% (inactive)
CCc1ccc(CN(C)Cc2nc(Cc3ccccc3)no2)nc1,105% (inactive),99.6% (inactive),103% (inactive),112% (inactive),112% (inactive),59.8,160% (inactive),0.59% (inactive),101% (inactive),4% (inactive),-25% (inactive),1.57% (inactive),-11.6% (inactive),97.3% (inactive),-0.04 (inactive),-5% (inactive),14.7% (inactive)
CC1=NS(=O)(=O)c2cc(Cl)ccc2N1,98.8% (inactive),105% (inactive),93.1% (inactive),84.1% (inactive),97% (inactive),63.9,964% (inactive),-3.57% (inactive),104% (inactive),3% (inactive),-5.04% (inactive),14.6% (inactive),-1.96% (inactive),101% (inactive),-0.1 (inactive),4% (inactive),34.5% (inactive)
COc1ccc2cc(C(=O)OC(C)C)sc(=O)c2c1OC,106% (inactive),98.6% (inactive),95.1% (inactive),121% (inactive),106% (inactive),61.9,220% (inactive),3.99% (inactive),112% (inactive),0% (inactive),-12.6% (inactive),-1.55% (inactive),-19.1% (inactive),85.1% (inactive),0 (inactive),4% (inactive),11.8% (inactive)
CC(C)OC(=O)CC12CN3CN(C1)CC(CC(=O)OC(C)C)(C3)C2=O,99.5% (inactive),115% (inactive),90.1% (inactive),119% (inactive),105% (inactive),60.5,179% (inactive),-0.43% (inactive),92.3% (inactive),1% (inactive),-2.44% (inactive),11.2% (inactive),-2% (inactive),103% (inactive),0.12 (inactive),11% (inactive),39.2% (inactive)
O=c1nc2n(c3c1oc1ccccc13)Cc1ccccc1-2,100% (inactive),105% (inactive),104% (inactive),105% (inactive),108% (inactive),56.6,142% (inactive),-3.77% (inactive),93.6% (inactive),-1% (inactive),-25.7% (inactive),-6.48% (inactive),-0.9% (inactive),99.6% (inactive),-0.3 (inactive),-3% (inactive),-6.03% (inactive)
CC(C)N(Cc1nccn1C)C(=O)CC1C(=O)NCCN1Cc1ccccc1C(F)(F)F (stereo not drawn),102% (inactive),98.7% (inactive),102% (inactive),97% (inactive),103% (inactive),71.7,182% (inactive),4.27% (inactive),82.9% (inactive),-2% (inactive),2.35% (inactive),-0.01% (inactive),-1.67% (inactive),102% (inactive),-0.5 (inactive),6% (inactive),-0.18% (inactive)
